Reference: PubChem BioAssay (NCI)
The panel holds about 83,000 compounds, 20% with a hit somewhere; the sample as a whole holds those more often.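 The endpoint reported here, percent growth, reads 100 for growth as untreated, 0 for no net growth and -100 for all cells dead.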 A number with no mark means an inactive call. The calls were made as follows: active = growth percent below 10; inactive = the rest.

The compounds below were run on HL-60(TB) leukemia (assay: NCI-60 one-dose screen, 48 h (100 = growth as untreated, 0 = no growth, -100 = all killed)). Conditions: 10 µM unless noted.

Going from `Cc1ccc(C(=O)Nc2nc3c(s2)CN(Cc2ccccc2)CC3)cn1` to `Cc1ccc(NC(=O)Nc2c(Cl)cccc2Cl)cn1`, the growth falls from 92.6% to 71.3%.

Going from `COC(=O)C(C(=O)OC)C(Br)C(Br)C(Br)c1ccccc1` (stereo not given) to `CC(=O)Nc1ccc(C(=O)Nc2cc(-c3ccccc3)ccc2N)cc1`, the growth rises from 20.9% to 65.5%.

Compared with `COc1cc(NC(=O)c2cccc(-c3cc(=O)c4c(OC)c(OC)c(OC)cc4o3)c2)cc(OC)c1OC`, `N#C/C(C(=O)c1ccccc1)=C1/C(=O)Nc2ccc(F)cc21` is higher in growth: 36% for the first, 130% for the second.

Compared with `Cn1c(=O)c2nc3c(=O)n(C)c(=O)n(C)c3nc2n(C)c1=O`, `COc1nc(Nc2cccc(C(F)(F)F)c2)nc(OC)n1` is higher in growth: 85.1% for the first, 92.7% for the second.

First: CC1=CCC(OC(=O)C(C)(C)CC(O)(C(C)O)C(O)C2(C)C=CC(Cc3ccc(C(C)C)cc3)(C(C)C)CC2)(C(C)C)CC1 (stereo not given)
Second: Cc1ccccc1CNC(=O)C1CN(c2ccc(Cl)cc2)N(c2ccc(Cl)cc2)C1=O (stereo not given)
The growth of the first is higher: 95.9% for the first, 94.7% for the second.
